HEK293 tox = HEK 293 cell cytotoxicity | 94,000 tested, 6.6% active | HEK 293 viability, ATP luminescence (CellTiter-Glo), 48-72 h | Potency, µM (doses to about 115 µM), without a hit: at the highest dose activity change, negative = cytotoxicity, actives largely listed as inhibitors; note: % is set by controls: 0 for no effect and ±100 for the full control effect; nearly all actives have a fitted effect of over 60% in size
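ATP-coupled CellTiter-Glo luminescence served as viability read-out, recorded 10 min after reagent addition at room temperature. HEK 293 cells, 250 cells/well, had been incubated with pintool-transferred compound for 48 or 72 hr at 37 degree Celsius.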
hNpr1 antagonist = blocks ANP-stimulated signaling of human Npr1 receptor. HEK293 hNpr1 GloSensor cGMP, ANP-stimulated luminescence. Potency, µM (highest dose often 46.3 µM), for inactives: at the highest dose activity change, negative = inhibition, usual class: inhibitors. 76,000 tested, 1.6% active. P16066; calls by dose curve; note: % is set by controls: 0 for no effect and ±100 for the full control effect; nearly all actives have a fitted effect of over 60% in size
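Compound pre-incubated 30 min at room temperature on GloSensor-loaded HEK293 cells stably carrying hNpr1 and the pGS-40F cGMP biosensor. Stimulation uses hNppA at 0.1 nM final; luminescence is taken at baseline and 20 min post-agonist.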
3T3 cytotox = cytotoxic compounds in NIH 3T3 cells | 94,000 tested, 4.3% active | NIH 3T3 viability, CellTiter-Glo ATP luminescence, 48-72 h | Potency, µM (doses to about 96.7 µM), for inactives: at the top dose activity change, negative = cytotoxicity, usual class: inhibitors; note: % is set by controls: 0 for no effect and ±100 for the full control effect; nearly all actives have a fitted effect of over 55% in size
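NIH 3T3 cells at 400 cells/well received 23 nL of compound by pintool and were incubated 48 or 72 h at 37 °C. Viability was read as ATP-coupled CellTiter-Glo luminescence.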
Luciferase inh = inhibitors of firefly (Photinus pyralis) luciferase; purified P. pyralis luciferase, luminescence, biochemical; Potency, µM (doses to about 115 µM), actives largely listed as inhibitors; 76,000 tested, 2.5% active; note: % is set by controls: 0 for no effect and ±100 for the full control effect; nearly all actives have a fitted effect of over 65% in size
Target sequence (P08659 whole entry, looked up): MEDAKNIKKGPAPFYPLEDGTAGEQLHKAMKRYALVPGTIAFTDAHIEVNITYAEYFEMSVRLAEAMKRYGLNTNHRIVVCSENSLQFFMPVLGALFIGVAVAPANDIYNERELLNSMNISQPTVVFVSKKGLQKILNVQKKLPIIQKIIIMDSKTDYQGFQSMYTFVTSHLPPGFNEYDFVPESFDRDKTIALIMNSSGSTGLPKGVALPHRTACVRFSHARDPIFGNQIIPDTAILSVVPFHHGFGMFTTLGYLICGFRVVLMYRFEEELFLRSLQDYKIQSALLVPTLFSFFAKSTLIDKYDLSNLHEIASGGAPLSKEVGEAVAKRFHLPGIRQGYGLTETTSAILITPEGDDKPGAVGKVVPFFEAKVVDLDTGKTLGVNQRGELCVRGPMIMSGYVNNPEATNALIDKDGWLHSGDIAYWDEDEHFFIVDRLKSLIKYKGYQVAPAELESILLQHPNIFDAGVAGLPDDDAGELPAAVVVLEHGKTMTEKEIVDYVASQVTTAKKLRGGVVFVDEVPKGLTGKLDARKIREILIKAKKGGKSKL
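Purified 10nM P. pyralis luciferase with 10uM D-luciferin and 10uM ATP in 50mM Tris acetate pH 7.5, 10mM Mg acetate, 0.01% Tween-20, 0.05% BSA. qHTS titration; luminescence read by CCD imager.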
Npr1 antag conf = confirmation of human Npr1 natriuretic peptide receptor antagonists | shares compounds with hNpr1 antagonist | HEK293 hNpr1 cGMP GloSensor luminescence, ANP-stimulated | Potency, µM (doses to about 57.6 µM), for inactives: at the highest dose activity change, negative = inhibition, actives largely listed as inhibitors | 1,400 tested, 76% active; calls by dose curve; note: nearly all actives have a fitted effect of over 70% in size
NPR2 antag = hNpr2 antagonism, selectivity versus Npr1; 1,400 tested, 67% active; shares compounds with hNpr1 antagonist; HEK293 hNpr2 GloSensor cGMP luminescence, CNP-stimulated; AID 1347046; Potency, µM (top dose mostly 57.6 µM), without a hit: at the top dose activity change, negative = inhibition, actives largely listed as inhibitors; calls by dose curve; note: nearly all actives have a fitted effect of over 70% in size
FLuc inh counter = FLuc enzyme inhibition, Npr1 counter-screen | shares compounds with hNpr1 antagonist | purified FLuc enzyme, luminescence, Km substrate | Potency, µM (titrated, usually from 57.6 µM), for the others: at the highest dose activity change, negative = inhibition, hits mostly inhibitors | 1,400 tested, 0.7% active; note: series mostly up to about 58 µM; 0% is about no effect
GloSensor cGMP = counter-screen for Npr1 antagonists: GloSensor control cell line; shares compounds with hNpr1 antagonist; HEK293 GloSensor cGMP, SNP-stimulated, luminescence; Potency, µM (titrated, usually from 57.6 µM), without a hit: at the top dose activity change, negative = inhibition, usual class: inhibitors; 1,400 tested, 69% active; calls by dose curve; note: % is set by controls: 0 for no effect and ±100 for the full control effect; nearly all actives have a fitted effect of over 70% in size
Starred values were filed as active, the others as inactive; [ ] = remark or other dose. Only some compounds are listed: those with a hit (about 11% of all), similar ones and a draw of the others. Unless noted, calls come from the whole dose curve; as a rule, active = well fitted curve in the direction sought with a large enough effect; inconclusive = small, poorly fitted or top-dose-only effect, or another doubt; inactive = no such curve, though single readings can be large; an effect the other way counts as inactive or inconclusive. Potency is the fitted concentration of half-maximal effect.

Screening Cc1nc(CN(C)Cc2nc(-c3cccc(Cl)c3)oc2C)no1 returned HEK293 tox -30.3%, hNpr1 antagonist -8.2%, 3T3 cytotox inconclusive and Luciferase inh inactive.
Screening Cc1ccccc1-c1cnc2[nH]cc(CC(=O)Nc3cccnc3)c2c1 returned HEK293 tox inconclusive, hNpr1 antagonist 15.8µM*, 3T3 cytotox inconclusive, Luciferase inh inactive, Npr1 antag conf 25µM*, NPR2 antag 31.4µM*, FLuc inh counter -2.7%[86.2 µM] and GloSensor cGMP 22.2µM*.
For CS(=O)(=O)c1ccc(CN2CC[C@@H](c3ccc4ccccc4c3)[C@H](O)C2)cc1 the results were HEK293 tox 39.8µM*, hNpr1 antagonist inconclusive, 3T3 cytotox inconclusive, Luciferase inh inactive, Npr1 antag conf inconclusive, NPR2 antag inconclusive, FLuc inh counter 4.0% and GloSensor cGMP 24.3µM*.
For Fc1ccc2oc([C@H]3CCN(Cc4ccc(F)c(F)c4)C3)nc2c1 the results were HEK293 tox inconclusive, hNpr1 antagonist 2.4%[70.6 µM], 3T3 cytotox -25.8%[138 µM] and Luciferase inh inactive.
For Cc1ccc(NC(=O)c2cc3n(n2)CC(c2ccc(Cl)cc2)OC3)cc1 (centres undefined) the results were HEK293 tox inconclusive, hNpr1 antagonist inconclusive, 3T3 cytotox inconclusive and Luciferase inh inactive.
Screening CC(C)(Oc1nn(Cc2cccc(Cl)c2)c2ccccc12)C(=O)NCCc1cnc[nH]1 returned HEK293 tox inconclusive, hNpr1 antagonist 22.4µM*, 3T3 cytotox inconclusive, Luciferase inh inactive, Npr1 antag conf 28µM*, NPR2 antag 25µM*, FLuc inh counter 1.6%[86.2 µM] and GloSensor cGMP 25µM*.
For CCc1noc(-c2cn(C3CCN(C(=O)c4ccc(C(C)(C)C)cc4)C3)nn2)n1 (centres undefined) the results were HEK293 tox inconclusive, hNpr1 antagonist 15.8µM*, 3T3 cytotox inconclusive, Luciferase inh inactive, Npr1 antag conf 24.3µM*, NPR2 antag inconclusive, FLuc inh counter -6.1% and GloSensor cGMP 27.3µM*.
Screening COc1ccc(CCC(=O)N2CCCC(n3cc(-c4nc(-c5ccccc5)no4)nn3)C2)cc1 (centres undefined) returned HEK293 tox inconclusive, hNpr1 antagonist 12.6µM*, 3T3 cytotox inconclusive, Luciferase inh inconclusive, Npr1 antag conf 24.3µM*, NPR2 antag 24.3µM*, FLuc inh counter 12.2µM* and GloSensor cGMP 24.3µM*.
`Cn1cc(-c2cnc3[nH]cc(CC(=O)Nc4ccc(C(F)(F)F)cc4)c3c2)cn1` gave HEK293 tox inconclusive, hNpr1 antagonist inconclusive, 3T3 cytotox inconclusive, Luciferase inh inactive, Npr1 antag conf inconclusive, NPR2 antag inconclusive, FLuc inh counter -0.9%[86.2 µM] and GloSensor cGMP inconclusive.
`O=C1CC2(CCN(C(=O)C3CCCN(C(=O)C4CCCC4)C3)CC2)Oc2ccccc2N1` (centres undefined) gave HEK293 tox -19.5% and 3T3 cytotox -20.2%.
`CC(C)c1cnc(-c2ccncc2)[nH]1` gave HEK293 tox -6.3%[230 µM] and 3T3 cytotox -16.9%[174 µM].

Screening data deposited in PubChem by National Center for Advancing Translational Sciences (NCATS).
